Results on 21 compounds are retold here after PubChem BioAssay (NCI).

Several values for one entry are separate records, joined by “and”; a condition that tells them apart may be missing. Equal entries are not always repeated. The panel holds about 79,000 compounds, 15% with a hit somewhere; the sample as a whole holds those more often. More than one record can exist for a structure, and the calls need not agree. Activity calls are given as the source filed them. Rule as the data show it: active = growth inhibition above about 70%; inactive = the rest.

Test [1] in a line: NCI Yeast Anticancer Drug Screen. Data for the rad50 strain (AID 155).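 Also: 0% = growth of vehicle-only cultures of the same strain.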 As to conditions: S. cerevisiae rad50 strain growth inhibition; at 50.0 µM; stronger effect = higher value. In short, it runs like this: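 Inhibition values express reduced yeast growth in compound-treated cultures relative to vehicle-treated controls.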
A short description of test [2]: NCI Yeast Anticancer Drug Screen. Data for the mec2-1 strain (AID 157). As to conditions: S. cerevisiae mec2-1 strain, at 50.0 µM, stronger effect = higher value. Put shortly: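 Mutant yeast (mec2-1) grown with compound; growth inhibition relative to vehicle control reported.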
A short description of test [3]: NCI Yeast Anticancer Drug Screen. Data for the sgs1 mgt1 strain (AID 161).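 Also: 0% = growth of cultures given vehicle only.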 The settings on record: S. cerevisiae sgs1 mgt1 strain, at 50.0 µM, stronger effect = higher value. In short, it runs like this: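 Compounds are added to genetically altered yeast, and growth is compared with cultures given vehicle alone to give percent inhibition.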
Test [4] can be described thus: NCI Yeast Anticancer Drug Screen. Data for the cln2 rad14 strain (AID 165).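 Also: 0% = growth equal to vehicle treated cultures.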 As to conditions: S. cerevisiae cln2 rad14 strain, at 50.0 µM, stronger effect = higher value. In short, it runs like this:
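Readout is yeast growth inhibition versus vehicle-treated controls, using a strain with cln2 and rad14 alterations exposed to compound.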

Test [5] is described as follows: NCI Yeast Anticancer Drug Screen. Data for the bub3 strain (AID 167). As to conditions: S. cerevisiae bub3 mutant strain, at 50.0 µM, stronger effect = higher value. In short, it runs like this:
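Steps: expose the mutant yeast strain to compound; grow alongside vehicle-treated cultures; measure growth; express inhibition against the vehicle cultures.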

Test [6] can be described thus: NCI Yeast Anticancer Drug Screen. Data for the mlh1 rad18 strain (AID 175). The settings on record: S. cerevisiae mlh1 rad18 strain growth inhibition; at 50.0 µM; stronger effect = higher value. Put shortly:
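Genetically defined yeast (DNA repair-deficient) exposed to compounds; growth inhibition determined relative to vehicle.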

Consider `O=C(O)Cc1ccc(C2CCC(O)CC2)cc1` (stereo unspecified), for which the growth inhibition in test [1] was 2.75% (inactive) and 8.45% (inactive); in test [2], -5.35% (inactive) and -1.85% (inactive); in test [3] it was 3.05% (inactive) and 21.2% (inactive); in test [4], -17.8% (inactive) and -4.3% (inactive); in test [5] it was -0.15% (inactive) and 5.4% (inactive); in test [6], 0.9% (inactive) and 1% (inactive).

Regarding `CC(C)CC(CC(C)C)=NNc1ccc([N+](=O)[O-])cc1[N+](=O)[O-]`, the growth inhibition is -12.9% (inactive) and -0.9% (inactive) in test [1]; 6.5% (inactive) and -18.6% (inactive) in test [2]; -10% (inactive) and -6.9% (inactive) in test [3]; -33.3% (inactive) and 19.9% (inactive) in test [4]; 12.3% (inactive) and -10.9% (inactive) in test [5]; -13.9% (inactive) and 19.4% (inactive) in test [6].

As for `O=S(=O)(O)NC1CCCCC1`, the growth inhibition in test [1] is 29.4% (inactive) and 4.8% (inactive); in test [2] it was 16.2% (inactive) and -1.15% (inactive); in test [3], -7.7% (inactive) and -4.9% (inactive); in test [4], -50.7% (inactive) and -6.3% (inactive); in test [5] it was 11.4% (inactive) and 10.1% (inactive); in test [6], 11.8% (inactive) and -9.45% (inactive).

With `CC(CCC(=O)O)C1CCC2C3C(O)CC4CC(O)CCC4(C)C3CC(O)C12C` (stereo unspecified), the growth inhibition is 42.7% (inactive) and 3.65% (inactive) in test [1]; 46.2% (inactive) and -12.6% (inactive) in test [2]; 45.4% (inactive) and -17.3% (inactive) in test [3]; 47.6% (inactive) and 0.9% (inactive) in test [4]; 46.7% (inactive) and -9.35% (inactive) in test [5]; 35.9% (inactive) and 14.2% (inactive) in test [6].

`CCOC(=O)C(NC(C)=O)C(C)=O` (stereo unspecified): the growth inhibition is 32.5% (inactive) and 10.9% (inactive) in test [1]; -7% (inactive) and -5.65% (inactive) in test [2]; 13.1% (inactive) and 8.85% (inactive) in test [3]; -4.15% (inactive) and -11.7% (inactive) in test [4]; 1.55% (inactive) and -3.15% (inactive) in test [5]; -5.85% (inactive) and 11.9% (inactive) in test [6].

On to `CC(C)(C)OC(=O)N1CCCC1C(=O)O` (stereo unspecified), for which the growth inhibition is -2% (inactive) and 4.9% (inactive) in test [1]; -22.3% (inactive) and 2.55% (inactive) in test [2]; 3.05% (inactive) and 3.8% (inactive) in test [3]; 6.05% (inactive) and -24.8% (inactive) in test [4]; 11.6% (inactive) and -5.25% (inactive) in test [5]; 2.45% (inactive) and 4.55% (inactive) in test [6].

`CCOC(=O)C(N)CCSC` (stereo unspecified): the growth inhibition in test [1] was -22.8% (inactive) and -14.2% (inactive); in test [2] it was -14.3% (inactive) and -7.65% (inactive); in test [3], -13.8% (inactive) and -1% (inactive); in test [4] it was -39.4% (inactive) and -16.6% (inactive); in test [5] it was -13.3% (inactive) and -8.95% (inactive); in test [6], -5.05% (inactive) and -17.5% (inactive).

As for `c1ccc(Cc2nc3ccccc3[nH]2)cc1`, the growth inhibition in test [1] is -13.5% (inactive) and -2.5% (inactive); in test [2], -33.8% (inactive) and -4.1% (inactive); in test [3] it was -10.4% (inactive) and -18.9% (inactive); in test [4] it was -4.9% (inactive) and 2.65% (inactive); in test [5] it was -28.8% (inactive) and -13.8% (inactive); in test [6], 0.7% (inactive) and -16.4% (inactive).

With `COc1ccc(/C=C\c2cc(OC)c(OC)c(OC)c2)cc1OC(=O)C(N)CCC(=O)O` (stereo unspecified), the growth inhibition in test [1] was -5.3% (inactive) and 8.35% (inactive); in test [2], -18.3% (inactive) and -10.8% (inactive); in test [3], -0.6% (inactive) and -3.85% (inactive); in test [4] it was 21.9% (inactive) and 6.7% (inactive); in test [5], -19.6% (inactive) and 34% (inactive); in test [6], 79.2% (active) and 3.3% (inactive).

`COC(=O)C1=COC(C)C2CN3CCc4c([nH]c5cc(OC)c(OC)cc45)C3CC12` (stereo unspecified): the growth inhibition in test [1] is 14.2% (inactive) and 5.35% (inactive) and -4.65% (inactive); in test [2] it was -5.4% (inactive) and -5.6% (inactive) and -9.7% (inactive); in test [3], 5.6% (inactive) and 12.8% (inactive) and -5.45% (inactive); in test [4] it was 6.1% (inactive) and 14.9% (inactive) and 10.6% (inactive); in test [5], 26.4% (inactive) and 18.1% (inactive) and -20.4% (inactive); in test [6] it was 25.6% (inactive) and -54.1% (inactive) and -63.4% (inactive).

`COc1cc(N)ccc1NC(C)=O`: the growth inhibition is -5.25% (inactive) and 0.6% (inactive) in test [1]; -13.6% (inactive) and -12.7% (inactive) in test [2]; 4.45% (inactive) and -35.6% (inactive) in test [3]; 18.4% (inactive) and -41% (inactive) in test [4]; -0.9% (inactive) and -2.55% (inactive) in test [5]; 18.8% (inactive) and -21.4% (inactive) in test [6].

For the compound `Cc1ccc(C(O)(C(F)(F)F)C(O)(c2ccc(C)cc2)C(F)(F)F)cc1` (stereo unspecified), the growth inhibition in test [1] was 36.8% (inactive) and 99.2% (active); in test [2], 1.9% (inactive) and 99.5% (active); in test [3], -12.8% (inactive) and 99.3% (active); in test [4], -10.2% (inactive) and 99.4% (active); in test [5], -8.85% (inactive) and 99.3% (active); in test [6], -5.75% (inactive) and 99% (active).

Take `O=C1C=CC(=O)O1` (tested in a mixture with another compound): the growth inhibition in test [1] was 13.5% (inactive) and 5.85% (inactive); in test [2], 18% (inactive) and 1.85% (inactive); in test [3], 10.6% (inactive) and 2.55% (inactive); in test [4] it was 38.1% (inactive) and 4.45% (inactive); in test [5], 30.9% (inactive) and 17% (inactive); in test [6], 22.4% (inactive) and 13.3% (inactive).

`COc1cc(C=O)ccc1O`: the growth inhibition in test [1] is 0.2% (inactive) and 12.1% (inactive); in test [2], -0.35% (inactive) and 2.65% (inactive); in test [3] it was -5.95% (inactive) and 15.9% (inactive); in test [4], 4.45% (inactive) and 6.3% (inactive); in test [5], -1.9% (inactive) and 13.4% (inactive); in test [6], 7.75% (inactive) and 14.2% (inactive).

As to `Nc1cc2ccc(S(=O)(=O)O)cc2cc1S(=O)(=O)O`, the growth inhibition was 44.5% (inactive) and 10.7% (inactive) in test [1]; 14.8% (inactive) and 10.9% (inactive) in test [2]; 17.6% (inactive) and -1.75% (inactive) in test [3]; -12.3% (inactive) and -14.9% (inactive) in test [4]; 8.8% (inactive) and 11.2% (inactive) in test [5]; 29.5% (inactive) and 35.3% (inactive) in test [6].

For the compound `CC(=O)OCC(OC(C)=O)C(OC(C)=O)C(OC(C)=O)C(C=NN(C(C)=O)S(=O)(=O)c1ccc(/C=C2\NC(=O)N(C)C2=O)cc1)OC(C)=O` (stereo unspecified), the growth inhibition in test [1] was 10.8% (inactive) and 20.4% (inactive); in test [2], 5.25% (inactive) and -9.85% (inactive); in test [3], 19.9% (inactive) and 15.7% (inactive); in test [4], 12.8% (inactive) and 33.5% (inactive); in test [5] it was 12.7% (inactive) and 12.6% (inactive); in test [6], 22.8% (inactive) and 12.1% (inactive).

With `OC1CCN2Cc3ccccc3N=C12` (stereo unspecified), the growth inhibition is 3.1% (inactive) and 22.2% (inactive) in test [1]; -0.3% (inactive) and 21.7% (inactive) in test [2]; 17.4% (inactive) and -5.9% (inactive) in test [3]; 4.5% (inactive) and 15.8% (inactive) in test [4]; -3.05% (inactive) and 13.4% (inactive) in test [5]; -2% (inactive) and -16.8% (inactive) in test [6].

Turning to `COc1ccc(COC(=O)NCC(=O)NC(C)C(=O)NC(Cc2ccccc2)C(=O)OCc2ccccc2)cc1` (stereo unspecified), the growth inhibition in test [1] was -6.5% (inactive) and 3.15% (inactive); in test [2], -10.4% (inactive) and -13.6% (inactive); in test [3], -14.9% (inactive) and -1.9% (inactive); in test [4], -21.1% (inactive) and -17.6% (inactive); in test [5], -0.7% (inactive) and 1.65% (inactive); in test [6], 4.25% (inactive) and 6.25% (inactive).

Turning to `CC(=O)C1CC(CC(=O)O)C1(C)C` (stereo unspecified), the growth inhibition in test [1] is 4.65% (inactive) and 10.1% (inactive); in test [2], -7.25% (inactive) and 9.75% (inactive); in test [3], -4.4% (inactive) and 12.5% (inactive); in test [4] it was 13.9% (inactive) and 10.6% (inactive); in test [5] it was -1.6% (inactive) and 4.9% (inactive); in test [6] it was 3.3% (inactive) and 14.9% (inactive).

For the compound `Oc1ccc2ccccc2c1CNCc1c(O)ccc2ccccc12`, the growth inhibition in test [1] was -1.45% (inactive) and 2.85% (inactive); in test [2], -7.9% (inactive) and -34.8% (inactive); in test [3], 6% (inactive) and 1.7% (inactive); in test [4], -23.4% (inactive) and -2.4% (inactive); in test [5], 26.5% (inactive) and -20.8% (inactive); in test [6] it was -8.15% (inactive) and -9.85% (inactive).

`CC(=O)OCCN(CCOC(C)=O)C(C)=O`: the growth inhibition in test [1] is 22.6% (inactive) and -2.1% (inactive); in test [2], 5.7% (inactive) and 8.4% (inactive); in test [3] it was 19.1% (inactive) and 0.4% (inactive); in test [4] it was 7.3% (inactive) and -18.9% (inactive); in test [5] it was -1.45% (inactive) and -10.7% (inactive); in test [6], 17.9% (inactive) and -3.75% (inactive).
